Screens deposited in PubChem by National Center for Advancing Translational Sciences (NCATS).
Most compounds without a hit are left out; they make up all but 2.3% or so of the library.
VDR inhibitor – inhibitors of human vitamin D receptor. P11473. VDR-SRC2-3 peptide fluorescence polarization, 2 h. Potency, µM, inactives show max response, negative = inhibition, hits mostly inhibitors. 400,000 compounds, 0.93% hits. AID 504847; note: potency is the fitted concentration of half-maximal effect; % is set by controls: 0 for no effect and ±100 for the full control effect
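Compounds are added to VDR with labelled SRC2-3 coactivator peptide and held 2 h at room temperature. Inhibition of the VDR–peptide interaction is then read as a change in fluorescence polarization.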
JMJD2E inh – blocks human JMJD2E demethylase activity | JMJD2E catalytic domain, FDH-coupled NADH fluorescence (FDH is formaldehyde dehydrogenase) | Potency, µM (series often up to 57.1 µM), inactives show at the top dose activity change, negative = inhibition, hits mostly inhibitors | 230,000 compounds, 1.6% hits | AID 2147; active = well fitted inhibition curve with a large enough effect, not every such curve was filed as active; inconclusive = small, poorly fitted or top-dose-only effect, or another doubt; inactive = no such curve, though single readings can be large or run the other way;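 note: potency is the fitted concentration of half-maximal effect; 0% = wells with enzyme and -100% = buffer wells without enzyme; nearly all actives have a fitted effect of over 50% in size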
Coupling enz – inhibits coupling enzyme system, counter-screen for aldolase hits. coupling enzyme system counterscreen, AmpLite Red fluorescence. activity change, negative = inhibition, % at 58.2 µM, hits read low. 290,000 compounds, 0.67% hits; in the data active = activity change below about -30%; note: % is set by controls: 0 for no effect and ±100 for the full control effect
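Coupling enzymes only (glyceraldehyde-3-phosphate) + compound, at 57.5 uM final, 10 min RT; add substrate/coupling/AmpLite Red mix, 20 min RT; fluorescence ex 525/em 598 nm. Actives flag coupling-system interference.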
HTT cytoprotect – cytoprotection in Huntington HTT-Q103 PC12 cell model | PC12 HTT-Q103 induced, cytoprotection, ATP luminescence, 40 h | Potency, µM (titrated, usually from 56.4 µM), for inactives: cytoprotection (ATP increase), most hits filed as activators | 230,000 compounds, 0.14% hits | AID 1471; note: potency is the fitted concentration of half-maximal effect; % of control where 0% means no effect; nearly all actives have a fitted effect of over 45% in size
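Compounds added alongside 100 nM tebufenozide, which induces toxic Q103 huntingtin exon 1-GFP in stable PC12 cells; surviving cells quantified by luminescent ATP measurement. Medium: phenol red-free DMEM, 5% equine and 5% calf serum.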
HTT aggregate – inhibitors of mutant huntingtin aggregate formation in PC12 cells; 220,000 compounds, 1.1% hits; Potency, µM (highest dose often 46.1 µM), without a hit: top-dose activity change, negative = inhibition, actives largely listed as inhibitors; AID 1688; PC12 HttQ103-GFP aggregates, Acumen cytometry, 40 h; note: potency is the fitted concentration of half-maximal effect; % is set by controls: 0 for no effect and ±100 for the full control effect; nearly all actives have a fitted effect of over 60% in size
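PC12 cells with ecdysone-inducible HTT exon1 Q103-GFP, induced by 100 nM tebufenozide, given compounds in a concentration series. GFP aggregates (1–25 um, 6 SD above background) counted in lysates by laser-scanning cytometry, 488 nm excitation.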
GoLoco inh red – RGS12 GoLoco-Gai1 interaction inhibition. AID 880. 230,000 compounds, 0.44% hits. P63096. Potency, µM (titrated, usually from 61.6 µM), without a hit: at the highest dose activity, negative = inhibition, hits mostly inhibitors. Gai1:RGS12 GoLoco peptide FP, rhodamine, 10 min; active = well fitted inhibition curve with a large enough effect, not every such curve was filed as active; inactive = no such curve, though single readings can be large or run the other way; note: potency is the fitted concentration of half-maximal effect; % is set by controls: 0 for no effect and ±100 for the full control effect; nearly all actives have a fitted effect of over 30% in size
Target sequence (P63096 whole entry, looked up): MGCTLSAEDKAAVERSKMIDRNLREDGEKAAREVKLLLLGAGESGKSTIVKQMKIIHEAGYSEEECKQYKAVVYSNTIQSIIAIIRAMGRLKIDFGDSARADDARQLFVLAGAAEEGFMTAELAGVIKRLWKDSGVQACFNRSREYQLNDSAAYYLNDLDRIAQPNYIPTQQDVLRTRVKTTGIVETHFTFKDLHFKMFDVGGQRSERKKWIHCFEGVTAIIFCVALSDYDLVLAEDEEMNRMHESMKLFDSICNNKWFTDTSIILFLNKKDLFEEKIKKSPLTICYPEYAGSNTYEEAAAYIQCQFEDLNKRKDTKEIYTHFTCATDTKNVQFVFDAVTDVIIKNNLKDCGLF
An asterisk follows results filed as active; ? = inconclusive; . = no result given; ! = not active in a repeat; [ ] = remark or other dose. Unless noted, calls come from the whole dose curve; as a rule, active = well fitted curve in the direction sought with a large enough effect; inconclusive = small, poorly fitted or top-dose-only effect, or another doubt; inactive = no such curve, though single readings can be large; an effect the other way counts as inactive or inconclusive.

SMILES | VDR inhibitor | JMJD2E inh | Coupling enz | HTT cytoprotect | HTT aggregate | GoLoco inh red
O=[N+]([O-])c1cccc(CN2CCN(Cc3ccc(Br)cc3)CC2)c1 | 33.0% | 25.1µM* | 1.3 | 13.7%[10 µM] | -22.4% | -2.8%
O=C(OC1Cc2c(O)cc(O)cc2OC1c1cc(O)c(O)c(O)c1)c1cc(O)c(O)c(O)c1 (stereo not drawn) | 50.1µM* | 2.51µM* | -13.8 | . | . | -3.7%
C[N+]1(C)CCO[C@@](O)(c2ccc(-c3ccc([C@]4(O)C[N+](C)(C)CCO4)cc3)cc2)C1 | . | . | . | -4.9%[1.9 µM] | . | .
Cc1ccc(C(=O)N2CC2C)cc1 (stereo not drawn) | 6.2% | . | . | . | . | .
CCCCCCCCOC(=O)c1ccccc1C(=O)OCCCCCCCC | 8.7% | . | . | -3.6% | -8.3% | 4.6%
CCCCn1c(N)c(C(=O)NCCN2CCOCC2)c2nc3ccccc3nc21 | -7.1% | ? | -12.7 | -15.3% | -25.3% | -1.1%
Oc1cccc[c]1[Hg][Cl] | 5.01µM* | . | . | -98.9% | 8.91µM* | .
COC(=O)[C@@H]1C[C@@H]1[C@@H](NP(=O)(c1ccccc1)c1ccccc1)c1ccccc1 | . | . | . | -40.5% | . | .
NCC(O)c1cc(O)c(O)cc1F (stereo not drawn) | 28.2µM*! | 14.1µM* | . | . | . | 4.7%
COc1c2c(c(CC=C(C)C)c3oc(=O)c(-c4ccc(O)cc4)c(O)c13)OC(C)(C)C=C2 | ? | ? | 7.1 | . | . | -4.4%
Cc1ccc2c(CN3CC=C(c4ccccc4)CC3)cc(=O)oc2c1C | -8.8% | 25.1µM* | -1.8 | -11.6%[10 µM] | -18.3% | .
CCOC(=O)CBr | . | . | . | 17.0% | . | -0.5%
C=CCN1CCc2cccc3c2[C@@H]1Cc1ccc(O)c(O)c1-3 | . | . | . | 5.2%[1.9 µM] | . | .
C[C@@H](N)Cc1cnc[nH]1 | 79.4µM*! | -1.7% | 2.3 | -4.6% | . | 11.1%
Cc1ccc(C(=O)n2c(N)nc3ccccc32)cc1 | 5.0% | 35.5µM* | -1.5 | -92.2%[10 µM] | 0.8%[9.22 µM] | 9.6%
NCCSC(c1ccccc1)c1ccccc1 | . | . | . | 15.2%[10 µM] | . | 0.0%[14.2 µM]
C/C=C/C/C=C/CCC(=O)[C@H]1O[C@H]1C(N)=O | ? | . | . | -201.4% | . | 0.8%
CCCCn1c(NS(=O)(=O)c2ccccc2)c(C(=O)OCC)c2nc3ccccc3nc21 | 44.7µM* | ? | -0.2 | . | 15.1% | 2.4%
CCOc1ccc(N2C(=O)NC(=O)/C(=C/c3cnc(SC)nc3)C2=O)cc1 | 39.8µM* | 35.5µM* | 5.3 | -44.2% | -22.3% | -3.4%
[O-]/[N+](=C/c1cccnc1)c1ccc(Br)cc1 | 44.7µM* | -3.4% | -4.7 | -11.4%[10 µM] | -6.1% | 7.3%
CSc1ncc(/C=C2/C(=O)NC(=O)N(c3ccc(C)cc3)C2=O)cn1 | 39.8µM* | ? | 4.4 | -18.1% | 18.4% | 0.7%
C=C[C@@H]1CN2CC[C@@H]1C[C@H]2[C@H](O)c1ccnc2ccccc12 | . | . | . | -25.3% | . | .
C=CCC1C(=O)NC(=S)NC1=O | 89.1µM* | -12.2% | 0.3 | -30.5% | -16.4% | -5.1%
Cc1ccc2c(c1)Cc1c(C(=O)NN3CCCCC3)nn(-c3ccc(Cl)cc3Cl)c1-2 | -0.4% | . | -19.0 | . | . | .
CCOC(=O)c1c(N)n(CCN2CCCCC2)c2nc3ccccc3nc12 | 1.9% | ? | 1.3 | -20.2% | -26.2% | 6.3%
CCOC(=O)N(c1ccccc1)P1(=S)OCCO1 | 79.4µM* | 3.1% | -1.0 | -8.3% | 21.4% | 6.3%
ClC1=C(Cl)C(Cl)(C2(Cl)C(Cl)=C(Cl)C(Cl)=C2Cl)C(Cl)=C1Cl | 3.16µM* | . | -14.2 | . | . | .
O=C(CS(=O)C(c1ccccc1)c1ccccc1)NO (stereo not drawn) | -10.5% | . | 0.5 | -1.1% | 7.5% | .
O=C(O[C@@H]1Cc2c(O)cc(O)cc2O[C@@H]1c1cc(O)c(O)c(O)c1)c1cc(O)c(O)c(O)c1 | . | 8.91µM* | -6.3 | . | . | -4.1%
